Measurements as given in the supplement of paper PMC11624193, “Coupling cellular drug-target engagement to downstream pharmacology with CeTEAM” (Nature Communications, 2024).
Structures can show the parent of a compound that is named as a salt.

Each compound was assayed against PARP1 L713F-nLuc biosensor (HCT116) (UniProt P09874) (assay: PARP1 L713F-nLuc/akaLuc ratio relative to DMSO control (biosensor stabilization) (fold change); higher = more PARP1 biosensor stabilization (target engagement / stabilizer), active = hit call of the paper). Details: stock concentration (mM; final µM = stock mM x 1): 2; 24 h;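 active = log2 fold change beyond 2 SD from the library mean after excluding viability outliers; inactive = within 2 SD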.
Chain of PARP1 L713F-nLuc biosensor (HCT116) (P09874 whole entry L713F, looked up): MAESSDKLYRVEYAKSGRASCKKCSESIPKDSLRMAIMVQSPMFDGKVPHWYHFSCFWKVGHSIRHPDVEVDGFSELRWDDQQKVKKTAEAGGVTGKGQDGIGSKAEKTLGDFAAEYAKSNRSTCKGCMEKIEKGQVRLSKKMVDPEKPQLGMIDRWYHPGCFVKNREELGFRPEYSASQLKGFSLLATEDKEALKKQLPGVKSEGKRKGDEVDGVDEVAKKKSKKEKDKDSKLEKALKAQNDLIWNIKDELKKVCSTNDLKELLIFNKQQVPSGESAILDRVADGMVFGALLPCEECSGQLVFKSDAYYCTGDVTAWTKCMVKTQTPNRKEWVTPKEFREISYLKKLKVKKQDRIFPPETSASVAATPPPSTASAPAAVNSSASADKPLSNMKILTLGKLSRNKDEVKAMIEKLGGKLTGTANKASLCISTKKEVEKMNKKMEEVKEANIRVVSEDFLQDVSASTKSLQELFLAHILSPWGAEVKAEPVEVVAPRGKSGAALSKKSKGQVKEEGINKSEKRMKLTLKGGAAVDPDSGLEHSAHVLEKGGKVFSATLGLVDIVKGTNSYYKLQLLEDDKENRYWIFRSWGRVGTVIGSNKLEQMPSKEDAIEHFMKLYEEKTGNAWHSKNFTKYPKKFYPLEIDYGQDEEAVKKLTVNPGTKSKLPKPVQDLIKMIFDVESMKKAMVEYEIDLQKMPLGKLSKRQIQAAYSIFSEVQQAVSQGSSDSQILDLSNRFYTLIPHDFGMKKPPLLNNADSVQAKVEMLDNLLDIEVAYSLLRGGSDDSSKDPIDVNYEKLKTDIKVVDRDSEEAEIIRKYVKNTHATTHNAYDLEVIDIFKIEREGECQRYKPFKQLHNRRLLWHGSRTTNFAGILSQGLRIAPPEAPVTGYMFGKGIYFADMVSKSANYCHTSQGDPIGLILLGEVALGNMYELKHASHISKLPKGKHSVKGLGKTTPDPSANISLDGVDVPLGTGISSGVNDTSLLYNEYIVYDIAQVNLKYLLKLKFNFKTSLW

**Q.** Which “PARP1 L713F-nLuc/akaLuc ratio” value does the source give for `Cn1cc(-c2ccc(F)c(C(F)(F)F)c2)nc1C1CCN(c2ncnc3[nH]ncc23)CC1` here?
**A.** 0.945 (inactive)

**Q.** With `Cn1cc(C[C@@H](N)C(=O)O)c2ccccc21` [Indoximod (NLG-8189?] as the compound, how does the “PARP1 L713F-nLuc/akaLuc ratio” value read?
**A.** 0.857 (inactive)

**Q.** Which “PARP1 L713F-nLuc/akaLuc ratio” value does the source give for `CCc1cc(O)c(F)cc1-c1ccc2c(-c3nc4c([nH]3)CN(C3CCN(C)CC3)CC4)n[nH]c2c1` [JAK-IN-5 (hydrochloride)] here?
**A.** 0.581 (inactive)

Same assay, conditions: stock concentration (mM; final µM = stock mM x 1): 10; 24 h

**Q.** For `COc1ccc(C(NC(=O)c2cnc(-c3cccnn3)[nH]c2=O)c2ccc(OC)cc2)cc1`, which “PARP1 L713F-nLuc/akaLuc ratio” value is on record?
**A.** 0.884 (inactive)

**Q.** For `CC(C)=CC(=O)O[C@H]1Cc2cc3ccc(=O)oc3cc2OC1(C)C` [Decursin], which “PARP1 L713F-nLuc/akaLuc ratio” value is on record?
**A.** 0.768 (inactive)

**Q.** With `CC(C)(CCCCCC(O)CCCCCC(C)(C)C(=O)O)C(=O)O` [Bempedoic acid] as the compound, how does the “PARP1 L713F-nLuc/akaLuc ratio” value read?
**A.** 1.02 (inactive)

**Q.** Which “PARP1 L713F-nLuc/akaLuc ratio” value does the source give for `NC(=O)[C@@H]1CCCc2c1[nH]c1ccc(Cl)cc21` [(R)-Selisistat] here?
**A.** 0.592 (inactive)

**Q.** Which “PARP1 L713F-nLuc/akaLuc ratio” value does the source give for `CCCCCCCc1ccc(CCc2cccc(O)c2C(=O)O)cc1` here?
**A.** 0.768 (inactive)

**Q.** For `Clc1cc2c(NC3CCCC3)nnc(-c3ccncc3)c2cc1Cl`, which “PARP1 L713F-nLuc/akaLuc ratio” value is on record?
**A.** 0.888 (inactive)

**Q.** With `COCCCc1sc(-c2ccccc2)nc1C(=O)Nc1ccccc1-c1nc2cc(CN3CCCC3)cnc2s1` [Sirtuin modulator 1] as the compound, how does the “PARP1 L713F-nLuc/akaLuc ratio” value read?
**A.** 0.737 (inactive)

**Q.** With `CC[C@]1(O)C[C@@H]2CN(CCc3c([nH]c4ccccc34)[C@@](C(=O)OC)(c3cc4c(cc3OC)N(C)[C@H]3[C@@](O)(C(=O)OC)[C@H](OC(C)=O)[C@]5(CC)C=CCN6CC[C@]43[C@@H]65)C2)C1` [Vinblastine sulfate] as the compound, how does the “PARP1 L713F-nLuc/akaLuc ratio” value read?
**A.** 1.03 (inactive)
